Test results reported in PubChem BioAssay AID596 (National Center for Advancing Translational Sciences (NCATS), 2007).
About 1,400 (2%) of roughly 71,000 compounds were called active. Roughly 3% stayed inconclusive and do not appear here. The call rests on the fitted dose curve; in most records, active means well fitted curve in the direction sought with a large enough effect; inconclusive means small, poorly fitted or top-dose-only effect; inactive means no such curve, though single readings can be large or run the other way. This excerpt belongs to a sample that is enriched for actives. Non-standard residues stand in square brackets, D forms with d. Residues, ends and D or L forms follow the SMILES beside them. ξ: configuration not given here. ξV = CC(C)C(N)C(=O)O

Molecular target: Microtubule-associated protein tau (Homo sapiens) (UniProt P10636)
Test: qHTS Assay for Tau Filament Binding;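 further: actives lower thioflavin S fluorescence by blocking filaments or displacing dye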
Conditions: recombinant tau filaments, thioflavin S fluorescence, 15 h, filaments grown with octadecylsulfate alongside compound; series mostly up to 57.1 µM; activity change, negative = inhibition: at the top concentration
Procedure, shortened: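 His-tagged recombinant human tau (exons 2, 3 and 10 included), 1 uM, was induced to fibrillize by 30 uM sodium octadecylsulfate with compound present. After 15 h at 37 C, thioflavine S fluorescence (ex 450, em 510 nm) was read.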
On the % scale 0 is the no-effect control and ±100 the full control effect; potency means the concentration at half of the fitted maximal effect.

Sequence of Microtubule-associated protein tau (Homo sapiens) (P10636 whole entry, looked up): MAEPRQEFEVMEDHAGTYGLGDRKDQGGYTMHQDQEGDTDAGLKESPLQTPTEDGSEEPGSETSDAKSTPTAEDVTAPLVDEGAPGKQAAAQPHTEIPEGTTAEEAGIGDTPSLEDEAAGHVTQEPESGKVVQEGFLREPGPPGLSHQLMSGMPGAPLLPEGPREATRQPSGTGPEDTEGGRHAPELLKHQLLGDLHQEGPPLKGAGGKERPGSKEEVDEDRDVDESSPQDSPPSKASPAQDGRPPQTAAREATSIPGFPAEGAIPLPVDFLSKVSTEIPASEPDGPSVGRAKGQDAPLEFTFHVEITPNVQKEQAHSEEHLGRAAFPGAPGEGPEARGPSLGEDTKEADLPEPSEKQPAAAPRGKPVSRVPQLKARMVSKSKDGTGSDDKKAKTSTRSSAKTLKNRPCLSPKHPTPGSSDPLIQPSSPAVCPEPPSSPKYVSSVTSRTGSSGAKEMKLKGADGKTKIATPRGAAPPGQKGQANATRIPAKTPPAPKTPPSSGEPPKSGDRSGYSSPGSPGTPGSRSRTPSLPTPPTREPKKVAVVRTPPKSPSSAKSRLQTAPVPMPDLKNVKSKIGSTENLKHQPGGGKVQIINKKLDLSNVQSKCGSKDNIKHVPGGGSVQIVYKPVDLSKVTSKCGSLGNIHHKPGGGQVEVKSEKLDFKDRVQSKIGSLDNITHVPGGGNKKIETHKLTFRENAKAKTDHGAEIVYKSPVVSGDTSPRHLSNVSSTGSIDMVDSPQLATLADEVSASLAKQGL

SMILES | activity change, negative = inhibition | Potency
CC1(CCC(=O)OC2CCCCC2)OCCO1 | -1.1% [at 11.4 µM] (inactive) | –
Cc1nn2c(c1-c1ccccc1)N=C(c1ccco1)CC2c1ccccc1 (stereo unspecified) | – | 10 µM (active)
Cc1ccnc(SCCn2c(N(C)Cc3ccccc3)nc3c2c(=O)n(C)c(=O)n3C)n1 | 0.1% (inactive) | –
COc1ccccc1CNc1ncncc1-c1cccc(NS(C)(=O)=O)c1 | -1.8% (inactive) | –
CC1CC(c2ccccc2)n2nc(NC(=O)c3cccs3)nc2N1 (stereo unspecified) | 7.4% (inactive) | –
CCc1nnc(NC(=O)CSc2nnc(Cc3ccccc3)n2-c2ccc(OC)cc2)s1 | – | inactive
O=C(c1cnccn1)N1CCC2(CCN(Cc3cc(C(F)(F)F)cc(C(F)(F)F)c3)CC2)CC1 | -9.4% (inactive) | –
CC/C=C/C/C=C/C/C=C/CCCCCCCC(=O)OCC | -12.2% (inactive) | –
CC1CCCC(NC(=O)CSc2nccn2C)C1C (stereo unspecified) | 9% (inactive) | –
O=C(NCc1ccco1)c1cccn2c(=O)c3cc(Br)ccc3nc12 | – | 25.1 µM (active)
COCCn1c(=O)c(-c2cc(F)cc(F)c2)nc2cnc(N3CCNCC3)nc21 | – | 3.16 µM (active)
O=C(O)CC(C(=O)O)C(CC(=O)O)C(=O)O (stereo unspecified) | -2.3% (inactive) | –
Cc1noc(C)c1-c1cc(NCc2cccnc2)ncn1 | 5.5% (inactive) | –
COC(=O)C1=C(C)NC2=C(C(=O)c3ccccc32)C1c1ccc(-c2ccc(C(=O)O)cc2)o1 (stereo unspecified) | – | 25.1 µM (active)
CC(C)CNS(=O)(=O)c1ccc(OCC(=O)Nc2ccc3c(c2)OCO3)c(Cl)c1 | 101% (inactive) | –
CCC[C@@H]1C[C@@]1(CCC)[C@@H](NC(=O)c1ccccc1)c1ccc(C(=O)OC)cc1 | 9.7% (inactive) | –
CC(=O)OCCC(C)C | -0.1% (inactive) | –
CCN(CC)S(=O)(=O)N1CCC(C(=O)NC(C)CCc2ccccc2)CC1 (stereo unspecified) | 6% (inactive) | –
CCn1c(COc2cccc(OC)c2)nnc1SCC(=O)N1CCOCC1 | 3% (inactive) | –
CCCC[C@@H]1C[C@H]1C(NC(=O)c1ccco1)c1ccc(C(=O)OC)cc1 (stereo partly specified) | 8.7% (inactive) | –
CCOC(=O)CSc1nnc(NC(=O)c2cccc(S(=O)(=O)N3CCCCC3)c2)s1 | 5.8% (inactive) | –
CCOc1cc(C(=S)N2CCOCC2)ccc1O | 1% (inactive) | –
CC(=O)c1cccc(S(=O)(=O)N2CCC(n3nnc4cc(F)ccc43)CC2)c1 | -5.9% (inactive) | –
COc1ccc(F)cc1S(=O)(=O)Nc1ccc2c(c1)OCO2 | -5.1% (inactive) | –
Cc1ccc2oc(=O)ccc2c1 | 4.9% (inactive) | –
Cc1ccc(-n2c(N)c(C(=O)N3CCOCC3)sc2=S)c(C)c1 | -6.7% (inactive) | –

SMILES | activity change, negative = inhibition | Potency
Cc1cccc(Br)c1 | 0.5% (inactive) | –
COc1cccc(-c2nc(Nc3ccncc3)c3ccccc3n2)c1 | 105% (inactive) | –
C/C(CC(O)(/C=N/O)c1ccccc1)=N\O (stereo unspecified) | -19.4% (inactive) | –
CC(=O)N1CCC(C(=O)Nc2nc(-c3ccccc3)ns2)CC1 | – | 10 µM (active)
CCCC(=O)Nc1c(O)c2ccccc2[nH]c1=O | 0.1% (inactive) | –
CNc1ncnc2ccc(-c3cccc(NS(C)(=O)=O)c3)cc12 | -8.5% (inactive) | –
COc1ccc(S(=O)(=O)Nc2ccc3c(c2)OCO3)cc1Cl | – | 20 µM (active)
CCOc1ccc(-c2cn(S(=O)(=O)c3cccc4nsnc34)nc2N)cc1 | – | 25.1 µM (active)
CCOc1cc(N2CCOCC2)c(OCC)cc1NC(=O)COc1cccc2cccnc12 | – | 25.1 µM (active)
CCCCN(CC)C(=O)CN(C)S(=O)(=O)c1cccc2nsnc12 | -4.7% (inactive) | –
CC(C)[C@H](CO)Nc1nc(Nc2cc(N)cc(Cl)c2)c2ncn(C(C)C)c2n1 | – | 31.6 µM (active)
COc1ccc(COC(=O)c2n[nH]c3ccccc23)cc1F | 18.2% (inactive) | –
O=Cc1c(Cl)cccc1Cl | – | inactive
COC(=O)c1ccc(CN(c2ccccc2OC)S(=O)(=O)c2cccs2)o1 | 5.3% (inactive) | –
CC(=O)Nc1cccc(Oc2cc(C#N)c(C#N)cc2N2CCOCC2)c1 | -24.1% (inactive) | –
Cc1ccc(Cn2c(C)nc3c(c2=O)c2nc4ccccc4nc2n3Cc2ccco2)cc1 | – | 25.1 µM (active)
COc1ccc(CCNC(=O)CCCCn2c(=O)[nH]c3ccccc3c2=O)cc1OC | -0.2% (inactive) | –
C=CCOC(=O)c1ccccc1C(=O)OCC=C | 3.3% (inactive) | –
CC(C)Nc1nc(N(c2ccccc2)c2ccccc2)nc(-n2ccnc2)n1 | 5% (inactive) | –
Cc1c(C)c2c(c(C)c1O)CC[C@@](C)(CN1CCN(c3cc(N4CCCC4)nc(N4CCCC4)n3)CC1)O2 | – | 12.6 µM (active)
COC(=O)[C@@]1(Cc2ccc(OC)cc2)[C@H]2c3cc(C(=O)N4CCCC4)n(Cc4ccc(C(F)(F)F)nc4)c3C[C@H]2CN1C(=O)c1ccccc1 | 4.2% (inactive) | –
CCCC(=O)Nc1cc(OCC)c(NC(=O)NC2CCCCC2)cc1OCC | 0.7% (inactive) | –
O=C(c1csnn1)N1CCC2(CC1)CN(c1ncccn1)C2 | -5.6% (inactive) | –
COc1cccc(-c2nc3cc(C)ccc3o2)c1 | -7.9% (inactive) | –
CC(C)(C)[Si](OCC[C@@H]1C[C@@]1(C)[C@@H](NP(=O)(c1ccccc1)c1ccccc1)c1ccccc1)(c1ccccc1)c1ccccc1 | -2.3% (inactive) | –
COc1ccc(Cc2nnc(NC(=O)Cc3cccs3)s2)cc1 | – | 25.1 µM (active)

SMILES | activity change, negative = inhibition | Potency
COCC(C)NC(=O)c1ccc(Cl)c(Cl)c1 (stereo unspecified) | 6.1% (inactive) | –
COc1ccc(Cl)cc1S(=O)(=O)Nc1cccc(C(=O)O)c1 | 11.9% (inactive) | –
O=C(OC1CCOC1=O)c1ccc(-c2nc3ccccc3s2)s1 (stereo unspecified) | -28.6% (inactive) | –
COc1cc(Br)cc(/C=N/c2ncn[nH]2)c1O | – | 1.58 µM (active)
O=C1CCCc2c1[nH]c1ccc(Br)cc21 | 33.9% (inactive) | –
Cc1nc(C)c(C(=O)Nc2cccc(C)c2C)o1 | – | 15.8 µM (active)
CCNc1ncc2ncc(=O)n(Cc3cccc(OC)c3)c2n1 | 2% (inactive) | –
CCCCCCc1ccc(O)cc1O | -23.7% (inactive) | –
O=S(=O)(NCc1cccnc1)c1ccc(Br)s1 | -1.9% (inactive) | –
N=C(CC(=O)Nc1ccccn1)c1ccccc1 | -2.3% [at 11.4 µM] (inactive) | –
CCCCNC(=O)c1ccccc1NC(=O)c1ccccc1N(C)S(C)(=O)=O | -10.5% (inactive) | –
CCCC(Cl)CCCC(Cl)CCC(Cl)CCC(Cl)CCC(Cl)CCCC(Cl)CCC (stereo unspecified) | -0.1% (inactive) | –
CC(C)n1c(SCC(=O)Nc2ccccc2N2CCCCC2)nc2c1c(=O)n(C)c(=O)n2C | 5% (inactive) | –
CCOc1ccc(NC(=O)CCS(=O)(=O)c2cccc3nsnc23)cc1 | -9.9% (inactive) | –
COc1cccc(Cn2c(=O)cnc3cncnc32)c1 | -17.1% (inactive) | –
O=C(NCCN1CCOCC1)[C@H](Cc1ccccc1)N1C(=O)c2ccccc2C1=O | -0.8% (inactive) | –
CCCCn1c(SCC(=O)NCC2CCCO2)nc2ccc(N3CCOCC3)cc2c1=O (stereo unspecified) | – | 15.8 µM (active)
O=C(O)CCCCC(=O)O | 0% (inactive) | –
CC(=O)NC(C(=O)NCC(N)=O)C(C)C (stereo unspecified) (Ac-[ξV]-Gly-NH2) | -2.7% (inactive) | –
COCCCNC(=O)CSc1nc2ccc(N3CCOCC3)cc2c(=O)n1CCc1ccccc1 | -17.5% (inactive) | –
Cc1ccc(C)n1C(Cc1ccccc1)C(=O)O (stereo unspecified) | 28.1% (inactive) | –
CCNc1ncc2ncc(=O)n(CCc3ccccc3)c2n1 | 13.6% (inactive) | –
CCOc1cc(NC(=O)c2ccco2)c(OCC)cc1NC(=O)COc1ccccc1 | -5.3% (inactive) | –
COCCn1c(=O)c(CCc2ccccc2)nc2cnc(N3CCNCC3)nc21 | 10.5% (inactive) | –
O=C(OCC(COC(=O)c1ccccc1)(COC(=O)c1ccccc1)COC(=O)c1ccccc1)c1ccccc1 | 2.5% (inactive) | –
Cc1ccc2c(NC(=O)C3CC3)cccc2n1 | -1.6% (inactive) | –

SMILES | activity change, negative = inhibition | Potency
c1ccc2sc(SCCSc3nc4ccccc4s3)nc2c1 | -3.1% [at 11.4 µM] (inactive) | –
CC(=O)N1[C@H](C)C=C[C@]1(Cc1ccccc1)C(=O)NCc1ccccn1 | 0.2% (inactive) | –
COCCn1c(=O)c(-c2cc(F)cc(F)c2)nc2cncnc21 | -1.7% (inactive) | –
CCOC(=O)c1cn(CC(=O)Nc2ccc(C(C)C)cc2)nn1 | -18% (inactive) | –
COc1ccc(N)c(OC)c1 | -13.8% (inactive) | –
C/C=C/C=C/C(=O)O | -9.3% (inactive) | –
Clc1cccc(-c2nc3nc4ccccc4nc3n2Cc2ccco2)c1 | – | 15.8 µM (active)
COC(=O)c1[nH]c2ccccc2c1NS(=O)(=O)c1ccc(OC)cc1OC | 0.1% (inactive) | –
CCn1c(SCC(=O)NCC2CCCO2)nc2cc(S(=O)(=O)N3CCCCC3)ccc21 (stereo unspecified) | 0.9% (inactive) | –
CC(C)CO | -6.5% (inactive) | –
CC[C@@H]1Cc2cc(O)ccc2C2=C1c1ccc(O)cc1C[C@H]2CC | – | 25.1 µM (active)
Cc1ccc(Nc2cc(=O)n(C3CCCCC3)c(=O)[nH]2)cc1C | 120% (inactive) | –
c1coc(-c2nc3nc4ccccc4n3nc2-c2ccco2)c1 | – | 3.16 µM (active)
CN(C)CCSc1nc(N)c2c3c(sc2n1)COC(C)(C)C3 | – | 12.6 µM (active)
CCc1c(C)n([O-])c2c([n+]1=O)CCCCC2 | -6.7% (inactive) | –
CN1CCN(c2ncc3nc(-c4ccc(Cl)cc4)c(=O)n(-c4ccccc4)c3n2)CC1 | 220% (inactive) | –
CC(=O)N1CCN(c2ccc(NCc3ccc(C(C)C)cc3)cc2)CC1 | – | 25.1 µM (active)
Cc1c(C(=O)OCC(=O)N(CCC#N)c2ccccc2)oc2c1ccc1ccccc12 | 7.5% (inactive) | –
C[C@]12C=CC(=O)C=C1CC[C@@H]1[C@@H]2C(=O)C[C@@]2(C)[C@H]1CC[C@]2(O)C(=O)CO | -6.3% (inactive) | –
CCCCCC(=O)Nc1ccc2oc(-c3ccncc3)nc2c1 | -29.6% (inactive) | –
Cc1cc(C(=O)O)ccc1[N+](=O)[O-] | -1.2% (inactive) | –
CCc1c(C)nc2ncnn2c1N1CCC(C(=O)NCc2ccc3c(c2)OCO3)CC1 | 6.8% (inactive) | –
CC(=O)Oc1ccccc1C(=O)Nc1ncc([N+](=O)[O-])s1 | – | inactive
